# Assay results taken from the supplement of paper PMC8728848.
# Many of the other results were omitted from the sample, so the strongest signals are more common in it than they were.
# How the values were obtained:
# Assay in all cases: glycan array binding signal (z-score within array); higher = stronger binding
# Conditions in all cases: glycan notation: IUPAC condensed, linker removed
# [1] = biological target: Gal(b1-4)GlcNAc(b1-3)Gal(b1-4)GlcNAc(b1-3)Gal(b1-4)GlcNAc(b1-3)Gal(b1-4)GlcNAc(b1-3)Gal(b1-4)GlcNAc(b1-2)Man(a1-3)[Gal(b1-4)GlcNAc(b1-3)Gal(b1-4)GlcNAc(b1-3)Gal(b1-4)GlcNAc(b1-3)Gal(b1-4)GlcNAc(b1-3)Gal(b1-4)GlcNAc(b1-2)Man(a1-6)]Man(b1-4)GlcNAc(b1-4)GlcNAc
# In short: (§1)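 Columns mapping to the same glycan were averaged after glycan names were converted to IUPAC-condensed notation. The data come from 3228 arrays in the Consortium for Functional Glycomics database, limited to those with an available protein sequence. Binding is reported as a within-array Z-score averaged across arrays of one protein sequence and across linkers.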
# [2] = biological target: Gal(b1-4)GlcNAc(b1-3)Gal(b1-4)GlcNAc(b1-3)Gal(b1-4)GlcNAc(b1-3)Gal(b1-4)GlcNAc(b1-3)Gal(b1-4)GlcNAc(b1-2)Man(a1-3)[Gal(b1-4)GlcNAc(b1-3)Gal(b1-4)GlcNAc(b1-3)Gal(b1-4)GlcNAc(b1-3)Gal(b1-4)GlcNAc(b1-3)Gal(b1-4)GlcNAc(b1-2)Man(a1-6)]Man(b1-4)GlcNAc(b1-4)[Fuc(a1-6)]GlcNAc
# In short: as §1
# [3] = biological target: Gal(b1-4)GlcNAc(b1-3)Gal(b1-4)GlcNAc(b1-3)[Gal(b1-4)GlcNAc(b1-3)Gal(b1-4)GlcNAc(b1-6)]GalNAc
# In short: as §1
# [4] = biological target: Gal3S(b1-3)GlcNAc
# In short: as §1
# [5] = biological target: Gal3S6S(b1-4)GlcNAc6S
# In short: as §1
# [6] = biological target: Gal6P(b1-4)GlcNAc
# In short: as §1
# [7] = biological target: GalNAc(b1-3)Gal(a1-6)Gal(b1-4)Glc
# In short: as §1
# [8] = biological target: GalNAc(b1-4)GlcNAc(b1-2)Man
# In short: as §1
# [9] = biological target: GalNAc3S(b1-4)[Fuc(a1-3)]GlcNAc
# In short: as §1
# [10] = biological target: GlcA(b1-3)GlcNAc
# In short: as §1
# [11] = biological target: GlcNAc(b1-2)Man(a1-3)[GlcNAc(b1-2)Man(a1-6)]Man(b1-4)GlcNAc(b1-4)GlcNAc
# In short: as §1
# [12] = biological target: GlcNAc(b1-2)[GlcNAc(b1-4)]Man(a1-3)[GlcNAc(b1-4)][GlcNAc(b1-2)[GlcNAc(b1-6)]Man(a1-6)]Man(b1-4)GlcNAc(b1-4)[Fuc(a1-6)]GlcNAc
# In short: as §1
# [13] = biological target: GlcNAc(b1-3)Gal(b1-3)GalNAc
# In short: as §1
# [14] = biological target: GlcNAc(b1-3)Gal(b1-4)Glc
# In short: as §1
# [15] = biological target: GlcNAc(b1-3)Gal(b1-4)GlcNAc
# In short: as §1
# [16] = biological target: GlcNAc(b1-3)Gal(b1-4)GlcNAc(b1-3)Gal(b1-4)GlcNAc(b1-3)Gal(b1-4)GlcNAc(b1-2)Man(a1-3)[GlcNAc(b1-3)Gal(b1-4)GlcNAc(b1-3)Gal(b1-4)GlcNAc(b1-3)Gal(b1-4)GlcNAc(b1-2)Man(a1-6)]Man(b1-4)GlcNAc(b1-4)[Fuc(a1-6)]GlcNAc
# In short: as §1
# [17] = biological target: GlcNAc(b1-3)Gal(b1-4)GlcNAc(b1-6)[GlcNAc(b1-3)Gal(b1-3)]GalNAc
# In short: as §1
# [18] = biological target: Man(a1-2)Man(a1-3)[Man(a1-6)]Man(a1-6)[Man(a1-2)Man(a1-3)]Man(b1-4)GlcNAc(b1-4)GlcNAc
# In short: as §1
# [19] = biological target: Man(b1-4)GlcNAc
# In short: as §1
# [20] = biological target: Neu5Ac(a2-3)Gal(b1-3)GalNAc6S
# In short: as §1
# [21] = biological target: Neu5Ac(a2-3)Gal(b1-3)GlcNAc6S
# In short: as §1
# [22] = biological target: Neu5Ac(a2-3)Gal(b1-3)[Fuc(a1-4)]GlcNAc(b1-3)Gal(b1-4)[Fuc(a1-3)]GlcNAc
# In short: as §1
# [23] = biological target: Neu5Ac(a2-3)Gal(b1-4)GlcNAc(b1-2)[Neu5Ac(a2-3)Gal(b1-4)GlcNAc(b1-4)]Man(a1-3)[GlcNAc(b1-4)][Neu5Ac(a2-3)Gal(b1-4)GlcNAc(b1-2)[Neu5Ac(a2-3)Gal(b1-4)GlcNAc(b1-6)]Man(a1-6)]Man(b1-4)GlcNAc(b1-4)GlcNAc
# In short: as §1
# [24] = biological target: Neu5Ac(a2-3)Gal(b1-4)GlcNAc(b1-6)[Gal(b1-3)]GalNAc
# In short: as §1
# [25] = biological target: Neu5Ac(a2-3)Gal(b1-4)[Fuc(a1-3)]GlcNAc(b1-3)Gal(b1-4)GlcNAc
# In short: as §1
# [26] = biological target: Neu5Ac(a2-3)GalNAc
# In short: as §1
# [27] = biological target: Neu5Ac(a2-6)Gal(b1-4)GlcNAc(b1-2)Man(a1-6)Man(b1-4)GlcNAc(b1-4)GlcNAc
# In short: as §1
# [28] = biological target: Neu5Ac(a2-6)Gal(b1-4)GlcNAc(b1-3)Gal(b1-4)[Fuc(a1-3)]GlcNAc(b1-3)Gal(b1-4)[Fuc(a1-3)]GlcNAc
# In short: as §1
# [29] = biological target: Neu5Ac(a2-8)Neu5Ac
# In short: as §1
# [30] = biological target: Neu5Gc(a2-3)Gal(b1-3)GlcNAc
# In short: as §1
# [31] = biological target: Neu5Gc(a2-8)Neu5Gc(a2-6)Gal(b1-4)GlcNAc
# In short: as §1
binder,measurement,setting,value
Mermaid1 (Stilbonema majum) (protein) MGSSHHHHHHSSGLVPRGSHMAASGWLRSPQGTVVKLYRRSLSWSKADEFCKDVDGRLVVDRTADMHLFLIKNVLKEKKSRVWVGLRRTAPHSRTWIWSDGTRQNEDDLDANLWLRDEPNDAAGEEECALFMYSPWEKAWGLNDYLCRGGCRSYQFICEKWIR,glycan array binding signal (z-score),[1],0.715
same,glycan array binding signal (z-score),[2],-0.28
same,glycan array binding signal (z-score),[3],-0.17
same,glycan array binding signal (z-score),[4],0.37
same,glycan array binding signal (z-score),[5],-0.524
same,glycan array binding signal (z-score),[6],-0.911
same,glycan array binding signal (z-score),[7],-0.59
same,glycan array binding signal (z-score),[8],3.48
same,glycan array binding signal (z-score),[9],0.714
same,glycan array binding signal (z-score),[10],-0.379
same,glycan array binding signal (z-score),[11],-0.645
same,glycan array binding signal (z-score),[12],-0.663
same,glycan array binding signal (z-score),[13],-0.864
same,glycan array binding signal (z-score),[14],0.313
same,glycan array binding signal (z-score),[15],-0.029
same,glycan array binding signal (z-score),[16],0.762
same,glycan array binding signal (z-score),[17],-0.841
same,glycan array binding signal (z-score),[18],-0.285
same,glycan array binding signal (z-score),[19],8.49
same,glycan array binding signal (z-score),[20],0.152
same,glycan array binding signal (z-score),[21],0.494
same,glycan array binding signal (z-score),[22],2.98
same,glycan array binding signal (z-score),[23],-0.428
same,glycan array binding signal (z-score),[24],5.42
same,glycan array binding signal (z-score),[25],-0.359
same,glycan array binding signal (z-score),[26],-0.535
same,glycan array binding signal (z-score),[27],-0.437
same,glycan array binding signal (z-score),[28],-0.822
same,glycan array binding signal (z-score),[29],-0.351
same,glycan array binding signal (z-score),[30],-0.396
same,glycan array binding signal (z-score),[31],0.03
